Pf growth 48h = Primary qHTS for delayed death inhibitors of the malarial parasite plastid, 48 hour incubation; P. falciparum luciferase growth in erythrocytes, 48 h; Potency, µM (titrated, usually from 28.7 µM), for inactives: top-dose activity change, negative = inhibition, actives largely listed as inhibitors; 310,000 compounds, 5.9% hits; AID 504832, 2011; further: on the % scale 0 is the no-effect control and ±100 the full control effect
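Growth was read as firefly luciferase luminescence after a 48 h, 37 C, 5% CO2 exposure of compounds to reporter-bearing P. falciparum cultures (0.1% parasitemia, 2% hematocrit final) in Albumax-supplemented RPMI 1640.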
Sm TGR block = qHTS Assay for the Inhibitors of Schistosoma Mansoni Peroxiredoxins; Schistosoma mansoni thioredoxin glutathione reductase (TGR), Q962Y6; 360,000 compounds, 3% hits; Potency, µM (highest dose often 114 µM), inactives show top-dose activity change, negative = inhibition, actives largely listed as inhibitors; purified TGR, DTNB reduction, TNB absorbance 405 nm; AID 485364, 2010; further: on the % scale 0 is the no-effect control and ±100 the full control effect; nearly all actives have a fitted effect of over 60% in size
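First, TGR (20 nM dispensed) and NADPH were mixed with compound. Second, a 15 min room-temperature incubation followed. Third, further NADPH and then DTNB were added to start the reaction. Finally, TNB absorbance was monitored kinetically.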
NS1 function inh = qHTS Assay for Inhibitors of Influenza NS1 Protein Function. AID 2326, 2010. Potency, µM (highest dose often 46.1 µM), for inactives: top-dose activity, positive = more growth. 270,000 compounds, 0.4% hits; calls by dose curve; further: actives are rising curves; nearly all actives have a fitted effect of over 50% in size
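A cell-based growth assay was used: compounds that relieve NS1-induced slow growth of budding yeast raise OD600. Assay medium was yeast nitrogen base with ammonium sulphate and -URA supplement, pH 6.0, with 2% galactose.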
AMA1-RON2 inh = qHTS for Inhibitors of AMA1-RON; Towards Development of Antimalarial Drug Lead: Primary Screen. AID 720542, 2013. 360,000 compounds, 0.2% hits. AlphaScreen AMA1-biotinylated RON2 peptide binding. Potency, µM (highest dose often 58.2 µM), inactives show at the top dose activity change, negative = inhibition, hits mostly inhibitors. Plasmodium falciparum AMA1 (3D7) - RON2 peptide interaction;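 further: 0% = vehicle wells and -100% = peptide control; nearly all actives have a fitted effect of over 45% in size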
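AMA1 (3D7) with his tag at 25 nM final met compounds first, then biotinylated RON2 peptide at 25 nM; detection used donor plus acceptor beads, 10 µg/mL apiece, read by AlphaScreen after 30 min at room temperature.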
Pf growth 96h = Primary qHTS for delayed death inhibitors of the malarial parasite plastid, 96 hour incubation; P. falciparum luciferase reporter growth, 96 h; Potency, µM (doses to about 28.7 µM), without a hit: at the top dose activity change, negative = inhibition, actives largely listed as inhibitors; 320,000 compounds, 6.9% hits; further: on the % scale 0 is the no-effect control and ±100 the full control effect
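Plates of compound plus infected erythrocytes (2% hematocrit, 0.05% parasitemia final) incubate 96 hours, 37 C, 5% CO2. Detection reagent added; reduced luminescence from the parasites' luciferase reporter flags inhibition.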
* = called active by the depositor; [ ] = remark or other dose. Hits are enriched below; roughly 11% of the tested compounds scored in any of these assays. Unless noted, the call rests on the fitted dose curve; in most records, active means well fitted curve in the direction sought with a large enough effect; inconclusive means small, poorly fitted or top-dose-only effect, or another doubt; inactive means no such curve, though single readings can be large; an effect the other way counts as inactive or inconclusive. Potency means the concentration at half of the fitted maximal effect.

`CCOC(=O)c1cc(-c2ccccc2)sc1NC(=O)C(C)OC(=O)c1cccnc1Cl` (stereo unspecified) gave Pf growth 48h -4%, Sm TGR block -8%, NS1 function inh -5%, AMA1-RON2 inh -11% and Pf growth 96h 9.3µM*.
CCCOc1ccc(C(F)(F)F)cc1NC(=O)CCc1c(C)noc1C was read as Pf growth 48h inconclusive, Sm TGR block -2%, AMA1-RON2 inh 14% and Pf growth 96h inconclusive.
`COC(=O)c1cc(OC)c(OC)cc1NC(=O)c1csc(C)c1` gave Pf growth 48h 10µM*, Sm TGR block -3%, NS1 function inh 20%, AMA1-RON2 inh 0% and Pf growth 96h inconclusive.
`Cc1cccc(C)c1NC(=O)C1(N(Cc2ccco2)C(=O)c2ccccn2)CCCC1` gave Pf growth 48h -14%, Sm TGR block -6%, NS1 function inh -6%, AMA1-RON2 inh 24% and Pf growth 96h -17%.
`O=C(C1CC1)N1CCN(c2ccc([N+](=O)[O-])cc2-n2cccc2)CC1` gave Pf growth 48h -5%, Sm TGR block 0%, NS1 function inh -1%, AMA1-RON2 inh -20% and Pf growth 96h 4%.
Screening CCOC(=O)c1cc(-c2ccc(OC)cc2)n(CCC(=O)NC2CCC(C)CC2)c1C (stereo unspecified) returned Sm TGR block 4%.
OC(c1ccccc1)c1nc(-c2cncnc2)cs1 (stereo unspecified) was read as AMA1-RON2 inh -2%.
Cc1ccc(C(C)(C)C)cc1S(=O)(=O)N1CCC(C(=O)N2CCN(c3ccc(O)cc3)CC2)CC1 was read as Pf growth 48h 3.7µM*, Sm TGR block -28%, AMA1-RON2 inh -10%[11.6 µM] and Pf growth 96h 10µM*.
Screening O=C(CCN1C(=O)/C(=C/c2ccccc2Cl)SC1=S)N1CCOCC1 returned Pf growth 48h 13µM*, Sm TGR block 1%, NS1 function inh inconclusive, AMA1-RON2 inh -1% and Pf growth 96h inconclusive.
`O=C1C(Nc2ccc(O)cc2)=C/C(=N/S(=O)(=O)c2cccs2)c2ccccc21` gave Pf growth 48h inconclusive, Sm TGR block -17%, AMA1-RON2 inh 25µM* and Pf growth 96h 0.47µM*.
Screening Cc1ccc2nc(NC(=S)NC(=O)c3ccco3)sc2c1 returned Pf growth 48h 138%, Sm TGR block inconclusive, NS1 function inh 20%, AMA1-RON2 inh 61% and Pf growth 96h 399%.
`COc1cc(-c2cc(C(=O)Nc3cc(S(=O)(=O)N4CCOCC4)ccc3C)c3ccccc3n2)cc(OC)c1OC` gave Pf growth 48h 2.9µM*, Sm TGR block -3%, AMA1-RON2 inh 2% and Pf growth 96h 1µM*.
O=C1CC(c2cccc(Cl)c2Cl)c2cc3c(cc2N1)OCCO3 (stereo unspecified) was read as Sm TGR block -1%.
`CCC(C)(C)C1CCC2(CC1)NC(=O)N(CC(=O)NCCc1c[nH]c3ccccc13)C2=O` (stereo unspecified) gave Pf growth 48h inconclusive, Sm TGR block -5%, AMA1-RON2 inh 6% and Pf growth 96h inconclusive.
Screening Cc1ccc(-c2cc(C(=O)NCc3ccco3)c3ccccc3n2)s1 returned Pf growth 48h 6%, Sm TGR block 28µM*, NS1 function inh 4%, AMA1-RON2 inh 9% and Pf growth 96h -3%.
For O=C(c1ccco1)N1CCN(Cc2nnnn2CC2CCCO2)CC1 (stereo unspecified) the results were Pf growth 48h 14%, Sm TGR block 0%, NS1 function inh 1%, AMA1-RON2 inh 1% and Pf growth 96h -18%.
Cc1ccc(CC2C(=O)N(c3ccc(C)cc3)C(=O)C2C)cc1 (stereo unspecified) was read as Pf growth 48h 35%, Sm TGR block -4%, AMA1-RON2 inh -10% and Pf growth 96h 13%.
O=C(Nc1ccc(-c2nc3ccccc3[nH]2)cc1)c1ccc2c(c1)OCO2 was read as Pf growth 48h 9.3µM*, Sm TGR block 4%, NS1 function inh 18%, AMA1-RON2 inh inconclusive and Pf growth 96h 5.2µM*.
`Cc1cccc(C)c1OCCCN1CCOCC1` gave Pf growth 48h -6%, Sm TGR block 5%, NS1 function inh 1%, AMA1-RON2 inh -1% and Pf growth 96h 40%.
Screening CN1C[C@@H]2C(c3ccc(Cl)nc3)C3(c4cccnc4)CC2(C3)[C@H]1c1ccccc1 (stereo partly specified) returned Pf growth 48h 10µM*, Sm TGR block inconclusive, NS1 function inh -1%, AMA1-RON2 inh -9% and Pf growth 96h 10µM*.
For O=C(CSc1nc2nn(-c3ccccc3)c(=O)c-2c2n1CCCCC2)Nc1ccccc1[N+](=O)[O-] the results were Pf growth 48h inconclusive, Sm TGR block -2%, AMA1-RON2 inh 14% and Pf growth 96h 6.6µM*.
For O=C(c1cccc(N2C(=O)C3CC=CCC3C2=O)c1)N1CCCCCC1 (stereo unspecified) the results were Pf growth 48h 5%, Sm TGR block 1%, NS1 function inh 6%, AMA1-RON2 inh 4% and Pf growth 96h 0.17µM*.
`O=C(CN(CCc1ccccc1)C(=O)Cn1nnc(-c2cccs2)n1)NCc1ccco1` gave Pf growth 48h -5%, Sm TGR block 50µM*, NS1 function inh -10%, AMA1-RON2 inh -2% and Pf growth 96h inconclusive.
CC1CN(C)C(C)C/C1=N/Oc1ccccc1[N+](=O)[O-] (stereo unspecified) was read as Pf growth 48h 31%, Sm TGR block 0%, NS1 function inh 2%, AMA1-RON2 inh 6% and Pf growth 96h 95%.
Screening Cc1ccc(NC(=O)c2cc([N+](=O)[O-])ccc2NCc2cccnc2)cc1 returned Pf growth 48h 13µM*, Sm TGR block 8%, NS1 function inh 2%, AMA1-RON2 inh -24% and Pf growth 96h inconclusive.
Screening COc1ccc(C(=O)/C=C/C(=O)N(CC(=O)NC2CCCCC2)Cc2ccc(F)cc2)c(O)c1 returned Pf growth 48h 9.3µM*, Sm TGR block 3.5µM*, NS1 function inh 3%, AMA1-RON2 inh -16% and Pf growth 96h 2.3µM*.
`O=C(NNC(=O)c1ccccc1O)c1ccc(Cl)c(S(=O)(=O)N2CCc3ccccc32)c1` gave Pf growth 48h inconclusive, Sm TGR block -4%, AMA1-RON2 inh 113% and Pf growth 96h -4%.

Compound activity (PubChem BioAssay)
